The values below come from the supplement of paper PMC6555819.

The subject of one assay is PPARg:RXRa 30nM:10nM, anti-RXR (NR concentration 30 nM, RXRa partner concentration 10 nM). The experiment in a line: PBM binding z-score (relative to random genomic background probes); higher = stronger binding; sequences stand for … in GC…GCGATTGACAGCGTAGAATGAAGG
Put shortly: (§1)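 Custom Agilent 4×180K protein-binding microarrays carried double-stranded probes, each with a 34-nt variable region. These regions held direct-repeat seeds, single-nucleotide variants, half-site ablations and random human genomic background sequences. Ligand-free nuclear receptor dimers were incubated on the arrays for 1 h, antibodies against each partner (one per run) detected binding, and scanned fluorescence was regression-normalized. Binding z-scores take the random background probes as reference.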
For the sequence ACAGACAGGTGATGAAGGTAACTCCGGCTATCAT, the PBM binding z-score was -0.0835.
As for GCGACTGGGGCAAAGCAGGTGACCATAAGGTTGG, the PBM binding z-score was -0.349.
For GCTATTAGTTGAAAGGGCAAACGAATGATTCTCG, the PBM binding z-score was 2.73.
For AGAATGAGGTTATTAAGATCAGGCAATTGCGGTC, the PBM binding z-score was determined as 0.485.
As to ATCTCTAGGTAAAAGTTCCGTGAATCCCGAGGAT, the PBM binding z-score stood at 2.6.
On the same count and under the same terms, the figure for GCTTGCAGATCAAGGTTAAGAAAGACTAAGCTAA is 0.0105; for ACTAGCAGGCCAAGGGTCACTCCAGATTAGTCCG it is 5.52; for ATCGGAAGGTCGAAGGTGAGTATACCCACCCGAA it is 1.55.
CCGACTGGGGCAAAGGTTACCATCCTCAGTACGA had a PBM binding z-score of 8.35.
The same measure, in the same setting: the figure for CCTACTGGGCAAAGGTCATTGATCAGTCAAAGCA is 5.9; for ATCTCTAGGTAAAGATAGTACAGTGAATGCAAAT it is 0.819.
In the case of CATACAGGGTCAGCTAGGCCAGAGCAGGGACGGC, the PBM binding z-score was determined as 0.789.
ATCTATAGGTAAAAGTTCAGTGAATCCCGAGGAT came in with a PBM binding z-score of 5.53.
Sequence ATCGAAAGGTCGAGGTGAGTCTAGAGAAAGGGAA displayed a PBM binding z-score of 1.16.
On to TCTCGTAGATCAATAGAGGTTAAGAAAGTGCGCT, for which the PBM binding z-score is 2.83.
Take GCGACTGGGGCAAAGCAGGTTTCCATAAGGTTGG: the PBM binding z-score was -0.401.
Take ACATGTAGGTTATCGGGTCATTCAGTTTGCGCAT: the PBM binding z-score came to 2.59.
Still for that read-out and setting: the figure for CCGAGTAGGTTACGGGGCATTCAGGCAACGGTGA is 1.1; for GTGCCAAGGTGAATAGGTCGTTGATGAGTAGGCG it is 0.00309; for GATACAGGGCCAAGGCCAGAGTACGCGTATTGAT it is -0.269.
Consider CCTACTGGGCCATCAGGGCATTGATATCAACGTT, for which the PBM binding z-score is -0.00697.
ATCTCTAGGTAACCAAGTTAAGTGAATGCCGAAC returned a PBM binding z-score of 0.346.
ACTAGCAGGCCATGGGTCACTCAAGATTAGTCCG came in with a PBM binding z-score of 4.15.
Sequence CGTCAAAGTTCAAGGTAACGAAACAGAAAGCAGC displayed a PBM binding z-score of 2.22.
Regarding TTACCAAGGTGAAGGTTGTTGATCCCTCTGTAGA, the PBM binding z-score is 1.07.
Same read-out and setting: the figure for TCTAGTTGGTCACGGAGGTCTCACACGACGGGTA is 2.94; for CGTCCAAGGTCAGCAGGTCAGTGAAAGCGACGTG it is 0.905.
Consider CCTGCTATGTCAATGGTCAGCTAAAGCAGCTCGC, for which the PBM binding z-score is -0.198.
Same read-out and setting: under CCGACTGGGGCAAAGGTTACCATTCTCAGTACGA stands 8.44.
Regarding CGTCCAAGGTCAGCGAGGTCAGTGAATGCCGAGT, the PBM binding z-score is 0.896.
Same read-out and setting: the figure for AGTCAAAGTTCACTAGCTAACGTAAGATTCAGCT is 2.82; for TCAATTAGTTGAAGGGCAACCGACGAGTCCGTTT it is 3.38.
For TCTCGGAGGACACGAAAGGTTAGAGCTCGACATC, the PBM binding z-score amounted to 2.52.
In the case of TGAATGAGGTTATAAGATCAGGGAGCGTTGCAAA, the PBM binding z-score came out at 0.643.
TCTGCTAGGTCAACGAAGGTCAGCTAATCTGCTA yielded a PBM binding z-score of 2.3.
Regarding TCTTGTAGATCAACAGGAGGCTAAGAAAGATCGA, the PBM binding z-score turned out to be 2.28.
In turn, CTCGAAAGGTCGGGTGAGGTGAGTATACGGATAA came in with a PBM binding z-score of 0.448.
Same read-out and setting: the figure for TAGCATAGGTCATTCAGGGGCCAGTATAGAAAGC is 1.5; for ATGCCAAGGTGATCGTGAGGTCGTTGATACTAAC it is -0.303; for GAATATAGGTAATACAAGGTGAAAGTCCGATTGT it is 0.987.

The subject of a further assay is PPARg:RXRa 90nM:30nM, anti-RXR (NR concentration 90 nM, RXRa partner concentration 30 nM). The assay is described as above. Put shortly:
as §1
As to ACAGACAGGTGATGAAGGTAACTCCGGCTATCAT, the PBM binding z-score was -0.0688.
Sequence GCGACTGGGGCAAAGCAGGTGACCATAAGGTTGG registered a PBM binding z-score of 0.239.
In turn, GCTATTAGTTGAAAGGGCAAACGAATGATTCTCG yielded a PBM binding z-score of 4.34.
Sequence AGAATGAGGTTATTAAGATCAGGCAATTGCGGTC returned a PBM binding z-score of 1.18.
In turn, ATCTCTAGGTAAAAGTTCCGTGAATCCCGAGGAT registered a PBM binding z-score of 3.7.
Still for that read-out and setting: under GCTTGCAGATCAAGGTTAAGAAAGACTAAGCTAA stands 0.351; under ACTAGCAGGCCAAGGGTCACTCCAGATTAGTCCG, 7.48.
ATCGGAAGGTCGAAGGTGAGTATACCCACCCGAA gave a PBM binding z-score of 3.07.
On to CCGACTGGGGCAAAGGTTACCATCCTCAGTACGA, for which the PBM binding z-score amounted to 10.1.
CCTACTGGGCAAAGGTCATTGATCAGTCAAAGCA showed a PBM binding z-score of 7.6.
ATCTCTAGGTAAAGATAGTACAGTGAATGCAAAT yielded a PBM binding z-score of 0.761.
Sequence CATACAGGGTCAGCTAGGCCAGAGCAGGGACGGC came in with a PBM binding z-score of 1.85.
For the sequence ATCTATAGGTAAAAGTTCAGTGAATCCCGAGGAT, the PBM binding z-score was found to be 7.36.
On to ATCGAAAGGTCGAGGTGAGTCTAGAGAAAGGGAA, for which the PBM binding z-score came to 2.32.
Still for that read-out and setting: under TCTCGTAGATCAATAGAGGTTAAGAAAGTGCGCT stands 2.12.
Same read-out and setting: the figure for GCGACTGGGGCAAAGCAGGTTTCCATAAGGTTGG is 0.205; for ACATGTAGGTTATCGGGTCATTCAGTTTGCGCAT it is 4.9; for CCGAGTAGGTTACGGGGCATTCAGGCAACGGTGA it is 2.95.
Consider GTGCCAAGGTGAATAGGTCGTTGATGAGTAGGCG, for which the PBM binding z-score was 0.77.
In the case of GATACAGGGCCAAGGCCAGAGTACGCGTATTGAT, the PBM binding z-score was -0.247.
The same measure, in the same setting: under CCTACTGGGCCATCAGGGCATTGATATCAACGTT stands 0.846; under ATCTCTAGGTAACCAAGTTAAGTGAATGCCGAAC, 0.476; under ACTAGCAGGCCATGGGTCACTCAAGATTAGTCCG, 5.31.
Consider CGTCAAAGTTCAAGGTAACGAAACAGAAAGCAGC, for which the PBM binding z-score was determined as 4.42.
TTACCAAGGTGAAGGTTGTTGATCCCTCTGTAGA came in with a PBM binding z-score of 1.96.
Same read-out and setting: under TCTAGTTGGTCACGGAGGTCTCACACGACGGGTA stands 2.55; under CGTCCAAGGTCAGCAGGTCAGTGAAAGCGACGTG, 2.91.
CCTGCTATGTCAATGGTCAGCTAAAGCAGCTCGC returned a PBM binding z-score of 0.923.
Still for that read-out and setting: the figure for CCGACTGGGGCAAAGGTTACCATTCTCAGTACGA is 11.7.
In turn, CGTCCAAGGTCAGCGAGGTCAGTGAATGCCGAGT had a PBM binding z-score of 3.3.
Sequence AGTCAAAGTTCACTAGCTAACGTAAGATTCAGCT had a PBM binding z-score of 4.54.
On the same count and under the same terms, under TCAATTAGTTGAAGGGCAACCGACGAGTCCGTTT stands 2.61; under TCTCGGAGGACACGAAAGGTTAGAGCTCGACATC, 2.03.
In turn, TGAATGAGGTTATAAGATCAGGGAGCGTTGCAAA returned a PBM binding z-score of 1.55.
As for TCTGCTAGGTCAACGAAGGTCAGCTAATCTGCTA, the PBM binding z-score was determined as 3.7.
TCTTGTAGATCAACAGGAGGCTAAGAAAGATCGA displayed a PBM binding z-score of 1.35.
In turn, CTCGAAAGGTCGGGTGAGGTGAGTATACGGATAA came in with a PBM binding z-score of 1.04.
On the same count and under the same terms, under TAGCATAGGTCATTCAGGGGCCAGTATAGAAAGC stands 3.18; under ATGCCAAGGTGATCGTGAGGTCGTTGATACTAAC, 0.00157; under GAATATAGGTAATACAAGGTGAAAGTCCGATTGT, 2.
